Autofluor counter – flagged as autofluorescent in microsphere protease counterscreen; fluorescence intensity (no concentration beside the values); compound autofluorescence counterscreen, microsphere flow cytometry; stronger effect = higher value; actives 3.1% (n = 360,000); in the data active = fluorescence intensity above about 16000; inconclusive = no clear call, values can overlap the other calls
BoNT-A LC inh2 – inhibitors of Botulinum neurotoxin A light chain protease; multiplex microsphere protease substrate cleavage, flow cytometry; inhibition, % at 10 µM; actives 0.17% (n = 360,000); AID 588499
Anthrax LF inh2 – inhibitors of Bacillus anthracis lethal factor protease. P15917. multiplex microsphere protease cleavage assay, LF. inhibition, % at 10 µM. actives 0.12% (n = 360,000)
Target sequence (P15917 whole entry, looked up): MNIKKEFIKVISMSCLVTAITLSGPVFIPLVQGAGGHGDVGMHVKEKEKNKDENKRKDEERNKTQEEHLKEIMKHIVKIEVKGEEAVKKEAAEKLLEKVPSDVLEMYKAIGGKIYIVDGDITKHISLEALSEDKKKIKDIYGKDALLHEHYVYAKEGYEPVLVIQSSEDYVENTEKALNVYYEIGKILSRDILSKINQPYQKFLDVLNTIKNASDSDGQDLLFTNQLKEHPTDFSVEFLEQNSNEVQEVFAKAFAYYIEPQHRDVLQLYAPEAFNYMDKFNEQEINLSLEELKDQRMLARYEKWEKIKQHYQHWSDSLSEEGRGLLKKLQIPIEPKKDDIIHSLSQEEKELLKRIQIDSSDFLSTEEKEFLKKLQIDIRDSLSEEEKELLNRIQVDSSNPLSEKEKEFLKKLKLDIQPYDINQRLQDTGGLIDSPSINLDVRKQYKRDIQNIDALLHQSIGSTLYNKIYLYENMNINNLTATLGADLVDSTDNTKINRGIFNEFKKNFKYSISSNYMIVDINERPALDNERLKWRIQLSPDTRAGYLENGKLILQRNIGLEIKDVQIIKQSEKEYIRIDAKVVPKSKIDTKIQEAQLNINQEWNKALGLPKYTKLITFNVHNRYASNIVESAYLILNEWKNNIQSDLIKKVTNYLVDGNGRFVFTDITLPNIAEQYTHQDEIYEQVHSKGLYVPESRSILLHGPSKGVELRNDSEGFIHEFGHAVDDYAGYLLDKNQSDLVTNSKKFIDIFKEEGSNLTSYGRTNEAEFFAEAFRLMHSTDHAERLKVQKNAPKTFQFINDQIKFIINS
Vc quorum ag – quorum light induction in luxS cqsA deficient V. cholerae; AID 588436; V. cholerae BH1578 lux reporter, luminescence, 6 h; actives 0.16% (n = 350,000); activation, % at 18.7 µM; in the data active = activation mostly above about 9.7%, no sharp cut-off; inconclusive = no clear call, values can overlap the other calls; inactive = mostly below about 3.7%
BoNT F protease – inhibitors of Botulinum neurotoxin F light chain protease | inhibition, % at 10 µM | actives 0.22% (n = 360,000) | Multiplex microsphere protease cleavage assay, flow cytometry; in the data active = inhibition above about 35%, passing the limit was not always enough; inconclusive = no clear call, values can overlap the other calls
Each line names hits and unclear results; the compound was inactive in the other large screens. In the library only some 3.5% were active in any assay of this set; here they are far more common. Rule as the data show it, unless noted: active = inhibition above about 30%; inconclusive = no clear call, values can overlap the other calls; inactive = below that.

CCOC(=O)/C(=C/C=C1\Sc2cc(C)c(C)cc2N1CC)C(C)=O	Autofluor counter 16482, BoNT-A LC inh2 40
N#Cc1cc(Cl)c(N2CCOCC2)cc1C#N	none
Cc1nc2ncnn2c(C)c1CCC(=O)NCCC1=CCCCC1	Autofluor counter 20756
COc1ccccc1NC(=O)CSc1nc(N)c(C#N)cc1C#N	none
COc1ccc(-c2c(C)nn3c(N4CCC(C(=O)NCCN(C)C)CC4)cc(C)nc23)cc1OC	Autofluor counter 23368
COc1ccc(C)cc1-n1nnnc1SCC(=O)N1CCC(C(=O)Nc2nccs2)CC1	Autofluor counter 23303, BoNT-A LC inh2 inconclusive
COCC1CCN(Cc2cn(-c3ccccc3F)nc2-c2cc(C)sc2C)CC1	none
COc1ccccc1C(O)P(=O)(OC(C)C)c1ccc(N(C)C)cc1 (stereo unspecified)	none
CN1CCN(C(=O)c2ccc3ccccc3c2)CC1	Autofluor counter 23924
CCCOC(=O)CCCN1C(=O)/C(=C2\SC(=S)N(CCCC(=O)OCCC)C2=O)SC1=S	BoNT-A LC inh2 81.4, BoNT F protease inconclusive
Cc1cc(=O)[nH]c(SCCOc2ccc(OC(C)C)cc2)n1	none
CCOCCCNC(=O)c1cc2sc(Cl)cc2n1CC	Autofluor counter 18115, BoNT-A LC inh2 inconclusive
Nc1ncnc(Oc2cccc3cccnc23)c1[N+](=O)[O-]	none
Cc1cc(Nc2ccccc2N2CCOCC2)n2ncnc2n1	Autofluor counter 16563
CCOC(=O)c1[nH]c(C)c(C(=O)N(C)C)c1C	none
CCC(C)c1ccccc1NC(=O)COC(=O)c1ccc(C)c(NC(=O)c2ccco2)c1 (stereo unspecified)	Autofluor counter 21016
CCN(CC)CCCN(Cc1cc2cc3c(cc2[nH]c1=O)OCO3)C(=S)NC	BoNT F protease 35
CCn1ncc(C2=NOC(C(=O)NCc3ccc(Cl)cc3)C2)c1C (stereo unspecified)	Autofluor counter 21413
CC(C)C(=O)N1CCN(c2ccc([N+](=O)[O-])c(NC(C)c3ccccc3)c2)CC1 (stereo unspecified)	none
COc1ccccc1OCCCn1c(=O)sc2ccccc21	Autofluor counter 20682, BoNT-A LC inh2 inconclusive
COc1cccc(NC(=O)C2CCN(S(=O)(=O)c3ccccc3)CC2)c1	none
Cn1nc(C(=O)NC2CCCc3ccccc32)ccc1=O (stereo unspecified)	none
Fc1cccc(F)c1/C=C/c1ccc2ccccc2n1	none
Cc1ccc(NC(=O)C2CCN(S(=O)(=O)c3c(C)nn(C)c3C)CC2)c(Cl)c1	none
CNc1nc(NC)c2cn[nH]c2n1	none
CC(=NCc1cccnc1)c1c(O)n(-c2ccccc2C)c(=O)[nH]c1=O	Autofluor counter 20266
CCN1CCCCC(=N/O)/C(=N/O)CCCC1	BoNT F protease 37.6
O=C(CCC1CCCCC1)NNC(=O)NC12CC3CC(CC(C3)C1)C2	Autofluor counter 23967, BoNT-A LC inh2 inconclusive
O=C(O)Cn1nnc2ccccc21	none
CC(C)=CCC/C(C)=C/CNC(=O)C[C@H]1C[C@H](C(=O)N2CCCCC2)[C@@]2(C)c3[nH]c4cc(CCC(=O)N(C)C)ccc4c3CCN2C1=O	none
C=CCN(CC=C)C(=S)Nc1ccccc1	Autofluor counter 22624
CCc1cc(C(=O)N2CCN(c3ccccn3)CC2)sc1C	none (no result: Autofluor counter, BoNT-A LC inh2, Anthrax LF inh2, BoNT F protease)
COc1cc(C(=O)N(Cc2cccnc2)Cc2cc3cc4c(cc3[nH]c2=O)OCCO4)cc(OC)c1OC	Autofluor counter 22318
COc1ccc(CCNC(=O)C2CCN(S(=O)(=O)N3CCCCCC3)CC2)cc1OC	Autofluor counter 22454
CCOc1c(OC)ccc2c3c(c(=O)oc12)CCCC3	Autofluor counter 22747
COc1ccc(-c2ccccc2NC(=O)C2CCCN(Cc3ccc(C)o3)C2)cc1 (stereo unspecified)	none
CC(Oc1ccccc1)c1ccnc2nc(/N=C/N(C)C)nn12 (stereo unspecified)	Autofluor counter 21790, BoNT-A LC inh2 inconclusive
COc1ccc2[nH]c(=O)c(CN(C(=O)c3cccnc3)c3cc(C)ccc3C)cc2c1	Autofluor counter 18114
CC1(C)Cc2c(sc(NC(=O)C(=O)N3CCOCC3)c2C(N)=O)CO1	none
COc1ccc2c(C)cc(SCC(=O)c3ccc4c(c3)OCO4)nc2c1	Autofluor counter 23435, BoNT-A LC inh2 inconclusive
CC1CN(S(=O)(=O)c2ccccc2)C(C)N1C(=O)N1CCOCC1 (stereo unspecified)	Autofluor counter inconclusive
CN(Cc1nc2ccccc2c(=O)[nH]1)C(=O)c1ccc(S(=O)(=O)N(C)C)cc1	Autofluor counter 20390
COc1ccc(NC(=O)C2c3ccccc3OCC(=O)N2CCc2ccccc2)cc1 (stereo unspecified)	none (no result: Vc quorum ag)
O=C(O)c1ccccc1C(=O)Nc1ccc(Oc2ccccc2)cc1	none
CCn1nc(C(=O)OCC(=O)c2c[nH]c3ccccc23)c2ccccc2c1=O	BoNT-A LC inh2 44.7, Anthrax LF inh2 38.0
CCN1C(=O)[C@@H]2[C@@H](c3ccc(-c4ccc(F)cc4)c(OC)c3)N3CCC[C@@]3(C(=O)OC)[C@@H]2C1=O	none
O=S(=O)(NC1CCCC1)c1ccccc1Cl	Autofluor counter 20825, BoNT-A LC inh2 inconclusive
O=c1[nH]cnc2c1sc(=S)n2-c1ccccc1	Autofluor counter 22624
CCc1c(C)nc2ncnn2c1NCCc1ccc(OC)c(OC)c1	Autofluor counter 18500
COc1cc(C2c3c(n[nH]c3C)C(=O)N2c2ccc(Br)cc2)ccc1O (stereo unspecified)	none
C=CCN1CCN(C(=O)c2cc3c(s2)CCC(CC)C3)CC1 (stereo unspecified)	none
CCC(=NCc1cccnc1)c1c(O)n(C2CCCCC2)c(=O)[nH]c1=O	Autofluor counter 20661
COc1ccc(/C=C(/NC(=O)c2ccc(OC)c(OC)c2)C(=O)NCCCn2ccnc2)cc1	none
CCCn1c(SCC(=O)c2cc(OC)ccc2OC)nc2c1c(=O)n(C)c(=O)n2C	Autofluor counter 21330
CN1CCN(C(=O)c2ccc(-n3cccc3)cc2)CC1	Autofluor counter 20993, BoNT-A LC inh2 inconclusive
Cc1ccccc1-c1noc(N)c1C#N	Autofluor counter 23456
CC(C)OP(=O)(c1ccc(N(C)C)cc1)C(O)c1ccncc1 (stereo unspecified)	Autofluor counter 24190
COCCNC(=S)N1CCc2cc(OC)c(OC)cc2C1c1cccs1 (stereo unspecified)	none
O=c1c(O)c(-c2ccccc2)oc2ccccc12	none
Cc1cccc(CN2CCC(C(=O)Nc3ccc(-n4nc(C)cc4C)cc3)CC2)n1	none
CCOC(=O)CCP(=O)(O)C(C)(O)c1ccccc1 (stereo unspecified)	Autofluor counter 18987
CCCc1nc2oc3c(NCCN4CCOCC4)ncnc3c2c2c1CCCC2	none
COc1ccc(N2C(=O)NC(NC(=O)c3ccncc3)(C(F)(F)F)C2=O)cc1 (stereo unspecified)	Autofluor counter 22275

Screens (PubChem)
